Assay outcomes as filed in PubChem.
DT40 TDP1 no CPT – qHTS for Inhibitors of human tyrosyl-DNA phosphodiesterase 1 (TDP1): qHTS in cells in absence of CPT; DT40 Tdp1-/- hTDP1 cells, no CPT, ATP luminescence, 48 h; Potency, µM (highest dose often 46.2 µM), without a hit: top-dose activity change, negative = growth inhibition, hits mostly inhibitors; 420,000 compounds, 15% hits; AID 686978, 2013; note: potency is the fitted concentration of half-maximal effect; % is set by controls: 0 for no effect and ±100 for the full control effect; nearly all actives have a fitted effect of over 55% in size
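DT40 Tdp1-/-;hTDP1 cells, no CPT (DMSO vehicle only), 400 cells/well; compounds pin-transferred; ≥48 hr, 37 °C; CellTiter-Glo 30 min RT dark, luminescence read.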
TGFb SMAD3 inh – blocks TGF-b signaling; HepG2 CAGA-GFP TGF-b/SMAD3 reporter, GFP fluorescence, 18 h; TGF-beta stimulated, 500 pg/mL final; Potency, µM (top dose mostly 46.1 µM), without a hit: at the top dose activity, negative = inhibition, hits mostly inhibitors; 410,000 compounds, 1.2% hits; note: potency is the fitted concentration of half-maximal effect; % is set by controls: 0 for no effect and ±100 for the full control effect; nearly all actives have a fitted effect of over 65% in size
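First, reporter cells (HEPG2 CAGA-GFP) rested 2 h at 37 degrees C. Next, compounds were pinned in and TGF-beta added to 500 pg/mL final. After 18 h, GFP was imaged per cell and summed per well.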
HepG2 viability – counter-screen for TGF-b inhibitors: cytotoxicity in HepG2 cells. HepG2 CAGA-GFP viability, ATP luminescence, 18 h. Potency, µM (series often up to 46.1 µM), for inactives: at the top dose activity change, negative = cytotoxicity, most hits filed as cytotoxic. 410,000 compounds, 0.76% hits. AID 588856; note: potency is the fitted concentration of half-maximal effect
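CellTiter-Glo luminescence gave cytotoxicity after 18 hours at 37 degrees C. The cells were HepG2 CAGA-GFP in 1% FBS DMEM, stimulated with 500 pg/mL TGF-beta after compound addition. %Activity was normalised to no-cell wells (complete cell-killing) and DMSO (no toxicity), and curves were fitted and classified.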
TDP1 cell CPT – DT40-hTDP1 cell growth loss with CPT | chicken DT40 Tdp1-/-;hTDP1 cells + 20 nM CPT, ATP luminescence, 48 h | Potency, µM (doses to about 46.2 µM), without a hit: at the highest dose activity change, negative = growth inhibition, actives largely listed as inhibitors | 420,000 compounds, 12% hits; note: potency is the fitted concentration of half-maximal effect; % is set by controls: 0 for no effect and ±100 for the full control effect; nearly all actives have a fitted effect of over 55% in size
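Chicken DT40 Tdp1-/- cells complemented with human TDP1, 400 cells/well, exposed to compounds plus 20 nM camptothecin for at least 48 h at 37 C; viability read as ATP content by CellTiter-Glo luminescence.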
ASM inhibitor – blocks human secretory acid sphingomyelinase | Potency, µM (series often up to 57.5 µM), without a hit: at the top dose activity change, negative = inhibition, hits mostly inhibitors | 340,000 compounds, 0.006% hits | placental ASM, HMU-PC fluorogenic substrate, 60 min; note: potency is the fitted concentration of half-maximal effect
Target sequence (P17405 47-631 limits assumed): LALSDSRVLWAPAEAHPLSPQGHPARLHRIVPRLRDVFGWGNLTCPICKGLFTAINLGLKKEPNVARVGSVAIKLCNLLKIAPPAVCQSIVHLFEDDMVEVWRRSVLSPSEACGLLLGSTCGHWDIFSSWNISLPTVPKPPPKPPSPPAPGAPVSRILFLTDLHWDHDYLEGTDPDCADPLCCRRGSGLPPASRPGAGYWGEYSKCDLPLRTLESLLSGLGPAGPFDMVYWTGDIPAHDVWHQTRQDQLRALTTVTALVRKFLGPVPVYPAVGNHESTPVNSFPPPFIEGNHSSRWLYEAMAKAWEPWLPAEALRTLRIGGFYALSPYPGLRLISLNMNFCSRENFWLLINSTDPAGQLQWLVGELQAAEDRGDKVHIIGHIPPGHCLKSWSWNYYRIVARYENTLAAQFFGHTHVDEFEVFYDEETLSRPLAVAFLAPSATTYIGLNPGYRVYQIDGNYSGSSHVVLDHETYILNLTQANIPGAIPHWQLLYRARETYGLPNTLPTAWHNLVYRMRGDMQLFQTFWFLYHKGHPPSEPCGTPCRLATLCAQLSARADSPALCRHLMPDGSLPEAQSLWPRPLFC
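Fluorescence read-out (Ex 386 nm, Em 447 nm) after stopping the reaction at pH 10. Enzyme: ASM from human placenta; substrate HMU-PC0, 9 uM final; 60 min, 37 °C. Compound preincubation 10 min, ambient temperature.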
IL1B secr inh – inflammasome signaling inhibition, IL-1 beta readout; THP-1 LPS/ATP IL-1B secretion, AlphaLISA, 16 h; stronger effect = lower value; 360,000 compounds, 4.7% hits; activity change, % at 57.5 µM; in the data active = activity change below about -50%; inconclusive = mostly about -30% to -49%; note: % is set by controls: 0 for no effect and ±100 for the full control effect
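THP-1 cells pretreated 1 hr with compounds (up to 57.5 uM final), then stimulated with LPS (250 ng/mL final) plus ATP (1.25 mM final); secreted IL-1B measured by AlphaLISA after 16 hr, decreased signal indicating inhibition.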
Numbers without * were called inactive; ? = inconclusive; / = no result shown; ! = not confirmed by another sample; [ ] = remark or other dose. A selection: hits, their analogues and other compounds. The true share with any hit is near 19%. Unless noted, calls come from the whole dose curve; as a rule, active = well fitted curve in the direction sought with a large enough effect; inconclusive = small, poorly fitted or top-dose-only effect, or another doubt; inactive = no such curve, though single readings can be large; an effect the other way counts as inactive or inconclusive.

SMILES	DT40 TDP1 no CPT	TGFb SMAD3 inh	HepG2 viability	TDP1 cell CPT	ASM inhibitor	IL1B secr inh
Cc1ccc(C(=O)c2oc3ccccc3c2NC(=O)COc2ccccc2C)cc1	/	12.2%	-97.1%	/	/	/
NC(=O)c1c(C(F)(F)F)cc(-c2ccccc2)nc1NCCO	-15.0%	?	10.7%	-24.1%	86.9%	5.2
Cc1nc(Nc2ccccc2O)c2oc3ccccc3c2n1	-13.6%	0.0%	-10.1%	1.9%	-13.6%	0.0
CCOc1ccc(-c2n[nH]c(C)c2Oc2ccc(OC)cc2)c(O)c1	10.3µM*	?	12.6µM*	20.6µM*	9.4%	-27.6
Cc1ccc(OC(=O)Cn2c(C(F)(F)F)nc3ccccc32)cc1	-12.5%	0.0%	36.2%	-7.0%	-2.1%	12.0
CN(C(=O)COc1coc(CN2CCN(c3ccccc3)CC2)cc1=O)c1ccccc1	-17.8%	1.8%	-1.3%	-21.2%	-1.3%	20.3
Cc1cc(C)nc(N2CCC(C(=O)NCCc3ccc(Cl)cc3)CC2)n1	?	6.7%	4.4%	13µM*	-4.7%	0.0
CNC(C)[C@@H]1CC[C@@H](N)[C@@H](O[C@H]2[C@H](O)[C@@H](O[C@H]3OC[C@](C)(O)[C@H](NC)[C@H]3O)[C@H](N)C[C@@H]2N)O1 (stereo partly drawn)	-5.6%[21.1 µM]	/	/	-18.5%[21.1 µM]	/	/
CN(Cc1cc2ccccc2[nH]c1=O)C(=O)COc1ccccc1	7.8%	4.4%	1.2%	1.3%	1.7%	20.1
CC(=O)N(C(C)=O)c1ccc2nc(C)[nH]c(=O)c2c1	-17.9%	-1.3%	-7.5%	-8.2%	-1.9%	9.2
Cc1ccc(-n2ncc3c(NCc4cccnc4)ncnc32)c(C)c1	5.17µM*	-26.1%	-17.4%	16.4µM*	1.7%	-13.4
CCc1sc(C(=O)NCCc2ccc(S(N)(=O)=O)cc2)cc1Br	16.4µM*	-1.5%	-7.1%	?	5.4%	?
CCCCOC(=O)C1=C(C)Nc2nnnn2C1c1ccccc1Cl (stereo not drawn)	13µM*	-13.9%	-7.3%	?	19.9%	7.6
CCOC(=O)c1c(C)n(C)c2c(C)cc(O)c(OC(C)=O)c12	13µM*	2.8%	8.5%	9.2µM*	3.3%	-10.0
Cc1ccc(S(=O)(=O)N(C)C)cc1NC(=O)C(C)N(C)CCOc1ccc(Cl)cc1 (stereo not drawn)	29.1µM*	-15.7%	-6.6%	?	0.9%[11.5 µM]	-7.3
CCc1nc(SCC(=O)Nc2ccccc2OC)c2c(C)c(C)sc2n1	20.6µM*	-11.1%	-11.9%	?	-2.8%	?
COCCNC(=O)CSc1nc2ccccc2c(=O)n1-c1cccc(OC)c1	-16.5%	?	-0.5%	-20.1%	0.0%	0.0
C=CCCC(=O)N1CCC(Oc2cccc(C(=O)NCc3ccccn3)c2)CC1	-14.1%	0.0%	-12.0%	3.2%	-0.3%	8.0
CCOc1ccc(NC(=O)Cn2ccn(-c3ccc(F)c(F)c3)c(=O)c2=O)cc1	-4.5%	8.1%	-6.8%	4.5%	/	/
COc1cccc(N2CCN(C(=O)c3cc4c(=O)n(Cc5cccs5)ccc4nc3C)CC2)c1	?	-20.1%	-4.5%	23.1µM*	/	/
ClC1(Cl)CC1CSc1nc2ccccc2[nH]1 (stereo not drawn)	?	9.4%	-17.2%	-4.7%	-2.1%	-6.0
COc1ccc(CNC(=O)c2cnn(-c3nccc(-c4ccco4)n3)c2C)cc1OC	-14.8%	/	/	10.6%[9.04 µM]	/	/
C=C[C@@H]1c2ccccc2N(S(=O)(=O)c2ccc(C)cc2)[C@H](c2ccc(OC(C)=O)cc2)C1(C#N)C#N	15.8µM*	?	-45.0%	15.8µM*	-0.4%	-15.7
O=C(NCc1cccs1)c1ccc(CSc2nc3cccnc3n2Cc2ccccc2F)cc1	23.1µM*	?	-44.3%	?	/	/
CCc1ccc(C(=O)c2cn(CC(=O)Nc3ccc4c(c3)OCCO4)c3ccc(CC)cc3c2=O)cc1	7.5%	-1.0%	-1.0%	-0.2%	/	/
SMILES	DT40 TDP1 no CPT	TGFb SMAD3 inh	HepG2 viability	TDP1 cell CPT	ASM inhibitor	IL1B secr inh
O=S(=O)(c1ccc(-c2csc(=Nc3ccc(OC(F)(F)Cl)cc3)n2CCCO)cc1)N1CCCC1	2.31µM*	3.55µM*	-41.4%	2.91µM*	/	/
Cc1cccc(N2CCN(CCCNC(=O)c3nnc(Cc4c(F)cccc4Cl)o3)CC2C)c1 (stereo not drawn)	?	-6.1%	-32.1%	23.1µM*	/	/
CC(=O)c1cccc(NC(=O)CCNC(=O)c2cccc(C)c2)c1	-0.6%	10.7%	-7.5%	-3.5%	4.9%	45.2
Cn1cc(-c2cc3n(n2)CCC(=O)N3CCCC(=O)Nc2ccccc2F)c2ccccc21	23.1µM*	?	-35.9%	?	/	/
Cc1cc(CSC(=N)N)c(CSC(=N)N)cc1C	23.1µM*	0.3%	8.6%	?	-0.2%	-6.8
Cn1ncc(Br)c1NC(=O)c1ccco1	-0.1%	7.7%	13.3%	3.1%	-0.5%	24.5
Cc1ccc(C(=O)c2c3ccc([N+](=O)[O-])cc3[n+]([O-])n2CCCC(N)=O)cc1	?	?	-21.5%	5.8µM*	-15.7%	-7.2
O=C(NCc1ccc2c(c1)OCO2)C1CCCN(S(=O)(=O)c2cccc3cccnc23)C1 (stereo not drawn)	16.4µM*	?	-56.6%	?	-8.1%	-26.6
Cc1ccc(N(Cc2ccccc2)C(=O)c2ccc(F)c(S(=O)(=O)N3CCOCC3)c2)cc1	23.1µM*	0.4%	4.7%	?	1.6%	9.1
CC(=O)NC(Cc1ccccc1)C(=O)OCC(=O)c1ccc(Cl)cc1 (stereo not drawn)	-26.5%	16.6%	2.6%	3.0%	-2.1%	15.0
Cc1cccc(OCC(=O)N2CCc3ccccc3C2)c1C	?	12.7%	-0.9%	?	/	-8.2
CC(C)[C@H](NS(=O)(=O)c1ccccc1F)C(=O)NC1CCCCC1	11.9%	1.3%	-0.9%	-1.4%	-0.4%	8.4
O=C(NCc1ccco1)c1ccc(Cn2c(SCc3ccccc3F)nc3cccnc32)cc1	23.1µM*	12.6µM*	-35.9%	?	/	/
COCOCCn1cc(CN2CCS(=O)(=O)N(Cc3ccc(-c4ccc(Cl)c(Cl)c4)cc3)C(C(C)C)C2=O)nn1 (stereo not drawn)	2.31µM*	?	-116.1%	2.31µM*	/	-27.9
